Experimental findings from ChEMBL document CHEMBL1961873, “Compounds: GSK PKIS; Assays: Nanosyn kinase panel” (2012) are described below.

The target of assay [1] is T1, Aurora kinase A (Homo sapiens) (UniProt O14965).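 Note: values are mean percent inhibition.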
T1 sequence (whole entry): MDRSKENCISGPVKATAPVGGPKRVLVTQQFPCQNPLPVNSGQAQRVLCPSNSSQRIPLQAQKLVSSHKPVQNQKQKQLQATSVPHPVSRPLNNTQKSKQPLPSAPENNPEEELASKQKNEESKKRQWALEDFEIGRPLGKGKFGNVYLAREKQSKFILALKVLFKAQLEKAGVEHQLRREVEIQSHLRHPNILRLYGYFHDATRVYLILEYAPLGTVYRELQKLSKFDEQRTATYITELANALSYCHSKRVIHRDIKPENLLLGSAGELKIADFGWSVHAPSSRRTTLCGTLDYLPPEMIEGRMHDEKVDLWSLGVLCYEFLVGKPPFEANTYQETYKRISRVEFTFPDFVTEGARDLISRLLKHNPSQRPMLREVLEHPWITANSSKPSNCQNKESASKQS
As to conditions: at 1 µM.

Assay [2] concerns the target Aurora kinase B (Homo sapiens) (UniProt Q96GD4). The settings on record: at 0.1 µM.
For assay [3] the target is unchanged. The settings on record: at 1 µM.
Assay [4] deals with T2, Aurora kinase C (Homo sapiens) (UniProt Q9UQB9).
T2 sequence (whole entry): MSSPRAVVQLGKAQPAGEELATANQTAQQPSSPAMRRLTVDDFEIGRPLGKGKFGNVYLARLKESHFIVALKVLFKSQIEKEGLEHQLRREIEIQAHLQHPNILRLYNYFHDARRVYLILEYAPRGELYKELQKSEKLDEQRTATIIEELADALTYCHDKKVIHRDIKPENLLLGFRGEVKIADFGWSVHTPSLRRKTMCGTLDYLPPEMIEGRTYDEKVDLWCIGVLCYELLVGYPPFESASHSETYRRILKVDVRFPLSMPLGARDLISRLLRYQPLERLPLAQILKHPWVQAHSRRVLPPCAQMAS
As to conditions: at 0.1 µM.

The target of assay [5] is T2, Aurora kinase C (Homo sapiens). The settings on record: at 1 µM.
Assay [6] concerns the target Serine/threonine-protein kinase 10 (Homo sapiens) (UniProt O94804). As to conditions: at 0.1 µM.
Assay [7] has the same target. The settings on record: at 1 µM.
Assay [8] has as its target T3, Mitogen-activated protein kinase kinase kinase kinase 2 (Homo sapiens) (UniProt Q12851).
T3 sequence (whole entry): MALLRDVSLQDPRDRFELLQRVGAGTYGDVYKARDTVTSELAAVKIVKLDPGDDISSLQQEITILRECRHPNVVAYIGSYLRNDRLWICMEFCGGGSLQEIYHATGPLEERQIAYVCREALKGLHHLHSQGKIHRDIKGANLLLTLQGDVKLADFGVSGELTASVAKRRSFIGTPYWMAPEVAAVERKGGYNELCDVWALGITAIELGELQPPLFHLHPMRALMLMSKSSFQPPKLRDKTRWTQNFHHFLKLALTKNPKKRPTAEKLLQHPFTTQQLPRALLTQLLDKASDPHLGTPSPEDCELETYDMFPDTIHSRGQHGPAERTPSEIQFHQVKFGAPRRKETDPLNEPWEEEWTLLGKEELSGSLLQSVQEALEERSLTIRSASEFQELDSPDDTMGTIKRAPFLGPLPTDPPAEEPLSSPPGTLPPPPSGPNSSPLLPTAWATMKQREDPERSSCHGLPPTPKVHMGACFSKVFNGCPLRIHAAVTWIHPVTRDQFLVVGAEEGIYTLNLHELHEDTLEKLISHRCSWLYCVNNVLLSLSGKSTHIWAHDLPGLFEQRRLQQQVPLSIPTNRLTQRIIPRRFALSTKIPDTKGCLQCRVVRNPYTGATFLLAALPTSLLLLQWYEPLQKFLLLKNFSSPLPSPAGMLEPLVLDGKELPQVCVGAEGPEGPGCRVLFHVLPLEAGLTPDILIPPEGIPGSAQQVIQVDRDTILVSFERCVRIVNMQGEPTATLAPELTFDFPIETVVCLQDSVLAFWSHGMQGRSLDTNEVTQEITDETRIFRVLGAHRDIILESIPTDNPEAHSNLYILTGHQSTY
As to conditions: at 0.1 µM.

The target in assay [9] is T3, Mitogen-activated protein kinase kinase kinase kinase 2 (Homo sapiens). The settings on record: at 1 µM.
For assay [10], the target named is Mitogen-activated protein kinase kinase kinase kinase 4 (Homo sapiens) (UniProt O95819). The settings on record: at 0.1 µM.
Chain of Mitogen-activated protein kinase kinase kinase kinase 4 (Homo sapiens) (O95819 2-1239 limits assumed): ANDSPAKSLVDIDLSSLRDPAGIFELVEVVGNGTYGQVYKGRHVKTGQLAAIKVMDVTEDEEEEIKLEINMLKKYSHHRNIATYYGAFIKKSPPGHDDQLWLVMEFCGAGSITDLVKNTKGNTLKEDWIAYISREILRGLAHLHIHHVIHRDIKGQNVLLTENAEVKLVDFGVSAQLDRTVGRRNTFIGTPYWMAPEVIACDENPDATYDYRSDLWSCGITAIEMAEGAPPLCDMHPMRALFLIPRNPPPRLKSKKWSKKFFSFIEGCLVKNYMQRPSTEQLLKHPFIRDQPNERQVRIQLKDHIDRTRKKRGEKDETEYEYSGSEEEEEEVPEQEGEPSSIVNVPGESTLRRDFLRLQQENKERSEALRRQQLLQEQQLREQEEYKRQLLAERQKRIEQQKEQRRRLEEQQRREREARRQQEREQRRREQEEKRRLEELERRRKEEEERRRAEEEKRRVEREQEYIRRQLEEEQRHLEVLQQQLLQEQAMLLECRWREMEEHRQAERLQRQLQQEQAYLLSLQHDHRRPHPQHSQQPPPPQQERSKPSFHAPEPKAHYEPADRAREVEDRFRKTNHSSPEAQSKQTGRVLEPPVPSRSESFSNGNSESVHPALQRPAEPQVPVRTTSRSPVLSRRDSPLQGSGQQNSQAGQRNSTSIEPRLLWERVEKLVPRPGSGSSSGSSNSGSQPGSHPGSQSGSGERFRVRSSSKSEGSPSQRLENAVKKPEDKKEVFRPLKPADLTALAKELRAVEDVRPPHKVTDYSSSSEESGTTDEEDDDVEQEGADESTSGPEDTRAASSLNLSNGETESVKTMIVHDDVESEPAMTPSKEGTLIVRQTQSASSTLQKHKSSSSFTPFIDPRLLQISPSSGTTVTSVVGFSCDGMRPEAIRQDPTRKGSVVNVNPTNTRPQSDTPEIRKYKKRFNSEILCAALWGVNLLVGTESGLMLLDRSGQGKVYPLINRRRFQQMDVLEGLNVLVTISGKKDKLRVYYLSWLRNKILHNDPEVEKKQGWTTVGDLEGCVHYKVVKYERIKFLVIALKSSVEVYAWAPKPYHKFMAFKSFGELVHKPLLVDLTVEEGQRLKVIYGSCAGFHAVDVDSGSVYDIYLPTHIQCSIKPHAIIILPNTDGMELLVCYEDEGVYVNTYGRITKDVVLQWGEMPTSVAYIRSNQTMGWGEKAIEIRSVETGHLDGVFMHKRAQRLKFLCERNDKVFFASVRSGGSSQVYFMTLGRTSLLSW
The target is the same in assay [11]. As to conditions: at 1 µM.
Assay [12] addresses Dual specificity mitogen-activated protein kinase kinase 1 (Homo sapiens) (UniProt Q02750). As to conditions: at 0.1 µM.
The target is the same in assay [13]. As to conditions: at 1 µM.
In assay [14] the target is Misshapen-like kinase 1 (Homo sapiens) (UniProt Q8N4C8). As to conditions: at 0.1 µM.
Chain of Misshapen-like kinase 1 (Homo sapiens) (Q8N4C8 whole entry, looked up): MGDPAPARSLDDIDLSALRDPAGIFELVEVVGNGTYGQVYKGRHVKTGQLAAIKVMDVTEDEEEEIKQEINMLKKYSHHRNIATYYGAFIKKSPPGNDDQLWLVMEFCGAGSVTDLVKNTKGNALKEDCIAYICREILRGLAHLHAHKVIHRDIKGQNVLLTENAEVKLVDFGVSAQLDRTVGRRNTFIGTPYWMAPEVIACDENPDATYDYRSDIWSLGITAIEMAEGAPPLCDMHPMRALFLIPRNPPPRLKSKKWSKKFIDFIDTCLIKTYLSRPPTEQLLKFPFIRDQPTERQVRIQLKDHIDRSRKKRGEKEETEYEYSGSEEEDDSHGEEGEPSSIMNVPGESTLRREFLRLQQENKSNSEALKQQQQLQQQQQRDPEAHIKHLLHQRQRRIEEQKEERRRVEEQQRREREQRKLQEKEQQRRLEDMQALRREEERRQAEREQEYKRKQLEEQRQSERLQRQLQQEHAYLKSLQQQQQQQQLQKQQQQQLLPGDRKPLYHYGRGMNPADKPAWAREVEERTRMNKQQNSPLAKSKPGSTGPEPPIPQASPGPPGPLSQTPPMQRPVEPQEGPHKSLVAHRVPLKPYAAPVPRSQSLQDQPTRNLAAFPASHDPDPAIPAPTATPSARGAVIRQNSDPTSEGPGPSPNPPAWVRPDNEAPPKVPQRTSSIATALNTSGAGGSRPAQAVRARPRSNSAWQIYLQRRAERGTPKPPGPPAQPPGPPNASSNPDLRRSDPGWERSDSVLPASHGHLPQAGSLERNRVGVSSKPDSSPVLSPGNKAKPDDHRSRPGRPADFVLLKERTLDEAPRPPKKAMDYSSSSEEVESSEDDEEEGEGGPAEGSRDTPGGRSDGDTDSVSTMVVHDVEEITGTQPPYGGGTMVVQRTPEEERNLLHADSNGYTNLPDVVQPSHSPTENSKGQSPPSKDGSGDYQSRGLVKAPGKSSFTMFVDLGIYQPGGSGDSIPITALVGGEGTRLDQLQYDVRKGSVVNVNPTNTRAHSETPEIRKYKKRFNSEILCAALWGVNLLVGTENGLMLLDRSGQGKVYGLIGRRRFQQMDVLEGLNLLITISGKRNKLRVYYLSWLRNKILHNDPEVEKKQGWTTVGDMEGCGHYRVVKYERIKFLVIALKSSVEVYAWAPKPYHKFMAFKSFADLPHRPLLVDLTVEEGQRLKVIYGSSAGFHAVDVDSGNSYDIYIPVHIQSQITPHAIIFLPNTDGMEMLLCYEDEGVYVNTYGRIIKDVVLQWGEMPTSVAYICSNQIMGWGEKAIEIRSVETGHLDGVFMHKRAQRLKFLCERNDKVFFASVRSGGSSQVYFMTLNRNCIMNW
Assay [15] has the same target. As to conditions: at 1 µM.
In assay [16] the target is T4, Serine/threonine-protein kinase 4 (Homo sapiens) (UniProt Q13043).
T4 sequence (whole entry): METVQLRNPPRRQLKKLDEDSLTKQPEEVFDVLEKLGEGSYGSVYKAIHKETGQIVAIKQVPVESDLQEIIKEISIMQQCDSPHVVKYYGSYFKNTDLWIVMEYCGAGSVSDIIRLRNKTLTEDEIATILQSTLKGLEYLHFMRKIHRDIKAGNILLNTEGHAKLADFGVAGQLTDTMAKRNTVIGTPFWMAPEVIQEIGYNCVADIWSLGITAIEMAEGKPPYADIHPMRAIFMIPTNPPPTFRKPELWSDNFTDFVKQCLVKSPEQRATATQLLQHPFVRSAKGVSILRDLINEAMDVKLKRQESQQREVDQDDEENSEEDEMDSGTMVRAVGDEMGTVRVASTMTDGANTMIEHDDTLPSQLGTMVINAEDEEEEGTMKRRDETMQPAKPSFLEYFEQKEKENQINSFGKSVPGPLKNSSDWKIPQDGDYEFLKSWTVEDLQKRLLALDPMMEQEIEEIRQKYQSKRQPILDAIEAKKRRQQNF
As to conditions: at 0.1 µM.

The target of assay [17] is T4, Serine/threonine-protein kinase 4 (Homo sapiens). The settings on record: at 1 µM.
Assay [18] has as its target T5, Serine/threonine-protein kinase 3 (Homo sapiens) (UniProt Q13188).
T5 sequence (whole entry): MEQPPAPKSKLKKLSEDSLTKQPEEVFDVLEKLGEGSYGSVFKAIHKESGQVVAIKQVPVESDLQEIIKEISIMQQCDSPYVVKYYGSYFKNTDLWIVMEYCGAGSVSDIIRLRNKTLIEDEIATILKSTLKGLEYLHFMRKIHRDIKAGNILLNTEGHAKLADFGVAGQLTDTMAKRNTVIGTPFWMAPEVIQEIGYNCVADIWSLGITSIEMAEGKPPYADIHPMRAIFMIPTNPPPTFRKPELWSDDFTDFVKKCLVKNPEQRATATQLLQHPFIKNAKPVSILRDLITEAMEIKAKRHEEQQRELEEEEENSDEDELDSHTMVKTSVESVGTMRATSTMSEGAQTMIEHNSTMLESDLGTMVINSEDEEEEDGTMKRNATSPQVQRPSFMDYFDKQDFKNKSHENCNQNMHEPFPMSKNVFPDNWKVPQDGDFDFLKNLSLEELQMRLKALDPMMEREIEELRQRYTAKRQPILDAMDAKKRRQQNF
The settings on record: at 0.1 µM.

Assay [19] has as its target T5, Serine/threonine-protein kinase 3 (Homo sapiens). As to conditions: at 1 µM.
The target in assay [20] is Serine/threonine-protein kinase 26 (Homo sapiens) (UniProt Q9P289). The settings on record: at 0.1 µM.
Chain of Serine/threonine-protein kinase 26 (Homo sapiens) (Q9P289 2-416 limits assumed): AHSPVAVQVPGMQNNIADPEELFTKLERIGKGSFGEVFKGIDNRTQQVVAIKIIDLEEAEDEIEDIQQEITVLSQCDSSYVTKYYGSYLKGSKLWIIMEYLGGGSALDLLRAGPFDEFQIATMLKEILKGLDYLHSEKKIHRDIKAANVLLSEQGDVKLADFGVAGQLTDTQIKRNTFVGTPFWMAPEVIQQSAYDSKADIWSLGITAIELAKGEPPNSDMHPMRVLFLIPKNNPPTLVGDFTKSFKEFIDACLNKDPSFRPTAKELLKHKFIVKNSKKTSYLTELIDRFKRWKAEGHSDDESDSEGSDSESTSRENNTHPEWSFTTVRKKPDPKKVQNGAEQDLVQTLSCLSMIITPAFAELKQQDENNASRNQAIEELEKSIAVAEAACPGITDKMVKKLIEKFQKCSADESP

Molecules are shown by their SMILES.

Chain of Dual specificity mitogen-activated protein kinase kinase 1 (Homo sapiens) (Q02750 whole entry): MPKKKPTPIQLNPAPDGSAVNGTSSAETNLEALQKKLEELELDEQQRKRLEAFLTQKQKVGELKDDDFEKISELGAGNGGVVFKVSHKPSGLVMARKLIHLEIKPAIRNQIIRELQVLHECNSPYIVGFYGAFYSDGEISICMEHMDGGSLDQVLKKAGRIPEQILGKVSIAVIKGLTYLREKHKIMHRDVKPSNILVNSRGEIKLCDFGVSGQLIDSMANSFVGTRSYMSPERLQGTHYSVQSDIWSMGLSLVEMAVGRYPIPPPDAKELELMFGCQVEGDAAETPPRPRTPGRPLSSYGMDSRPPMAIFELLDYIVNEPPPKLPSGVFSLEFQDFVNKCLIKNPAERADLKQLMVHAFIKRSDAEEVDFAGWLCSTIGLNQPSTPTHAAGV
Chain of Serine/threonine-protein kinase 10 (Homo sapiens) (O94804 whole entry, looked up): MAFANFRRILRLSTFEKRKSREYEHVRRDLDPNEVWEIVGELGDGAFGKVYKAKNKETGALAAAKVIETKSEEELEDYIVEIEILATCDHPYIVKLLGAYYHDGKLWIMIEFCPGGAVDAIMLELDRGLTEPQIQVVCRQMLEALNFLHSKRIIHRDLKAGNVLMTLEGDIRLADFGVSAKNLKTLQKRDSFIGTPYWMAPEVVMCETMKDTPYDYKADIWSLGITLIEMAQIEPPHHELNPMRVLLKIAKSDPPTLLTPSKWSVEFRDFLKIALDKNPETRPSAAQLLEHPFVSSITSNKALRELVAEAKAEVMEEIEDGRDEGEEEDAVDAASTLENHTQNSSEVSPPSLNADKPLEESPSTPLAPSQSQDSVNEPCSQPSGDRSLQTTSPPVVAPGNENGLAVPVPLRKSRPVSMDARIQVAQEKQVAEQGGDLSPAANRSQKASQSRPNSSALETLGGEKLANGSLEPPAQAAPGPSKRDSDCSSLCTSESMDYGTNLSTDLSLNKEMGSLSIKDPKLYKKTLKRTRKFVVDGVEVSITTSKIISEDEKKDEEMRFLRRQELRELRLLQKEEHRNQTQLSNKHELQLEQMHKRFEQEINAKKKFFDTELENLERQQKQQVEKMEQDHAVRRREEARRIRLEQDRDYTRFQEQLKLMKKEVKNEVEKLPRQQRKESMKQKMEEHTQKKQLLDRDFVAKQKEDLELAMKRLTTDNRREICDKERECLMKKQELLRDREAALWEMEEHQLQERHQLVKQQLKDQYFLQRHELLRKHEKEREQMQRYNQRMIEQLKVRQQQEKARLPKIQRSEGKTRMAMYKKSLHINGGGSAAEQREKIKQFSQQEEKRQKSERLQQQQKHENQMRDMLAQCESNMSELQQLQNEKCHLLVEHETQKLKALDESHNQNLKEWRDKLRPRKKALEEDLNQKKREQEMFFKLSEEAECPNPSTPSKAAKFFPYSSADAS
Chain of Aurora kinase B (Homo sapiens) (Q96GD4 whole entry): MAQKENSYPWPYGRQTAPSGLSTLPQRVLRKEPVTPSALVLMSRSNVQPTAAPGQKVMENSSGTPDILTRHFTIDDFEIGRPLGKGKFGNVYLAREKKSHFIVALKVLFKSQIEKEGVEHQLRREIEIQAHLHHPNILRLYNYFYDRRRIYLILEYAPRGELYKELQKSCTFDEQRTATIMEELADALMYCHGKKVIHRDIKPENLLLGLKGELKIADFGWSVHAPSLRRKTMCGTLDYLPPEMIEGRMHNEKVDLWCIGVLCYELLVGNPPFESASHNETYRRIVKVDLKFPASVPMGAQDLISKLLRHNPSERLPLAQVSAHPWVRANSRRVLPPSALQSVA

Take `CCn1c(-c2nonc2N)nc2cncc(C(=O)N3CCNCC3)c21`: the inhibition in [1] was 2.9%; in [2], 3.66%; in assay [3], 4.51%; in assay [4], -0.51%; in assay [5], 1.12%; in assay [6], 10.8%. Moreover, the inhibition stood at 8.24% in assay [7]; 1.51% in [8]; 2.14% in assay [9]; 3.11% in assay [10]; 4.49% in [11]; 5.61% in assay [12]. Also, the inhibition in [13] amounted to 4.93%; in [14], 5.47%; in assay [15] it was 6.02%; in assay [16], 3.69%; in assay [17], 5.39%; in [18], 8.73%. The inhibition is 8.25% in [19] and -0.22% in assay [20].

In the case of `CCn1c(-c2nonc2N)nc2cnc(Oc3cccc(NC(=O)c4ccc(OCCN5CCOCC5)cc4)c3)cc21`, the inhibition in assay [1] was 43%; in assay [2], 2.17%; in assay [3], 8.22%; in [4], 1.52%; in assay [5], 4.33%; in assay [6] it was 3.13%. Further, the inhibition is 9.94% in [7]; 0.13% in assay [8]; -1.08% in assay [9]; 6.11% in assay [10]; 13.2% in assay [11]; 3.5% in assay [12]. For the same compound, the inhibition in assay [13] was determined as 3.8%; in assay [14], 6.17%; in [15], 12.5%; in assay [16], 2.14%; in assay [17] it was 3.43%; in assay [18], 2.3%. The inhibition is 3.84% in assay [19] and -1.24% in assay [20].

Turning to `Cc1nn(C)c2cc(N(C)c3ccnc(Nc4cccc(S(N)(=O)=O)c4)n3)ccc12`, the inhibition was 89.8% in [1]; 7.86% in assay [2]; 47.5% in assay [3]; 13.3% in assay [4]; 93% in assay [5]; 13.3% in assay [6]. Further, the inhibition in assay [7] worked out at 51.4%; in [8] it was 7.42%; in [9], 30.9%; in [10], 53.7%; in [11] it was 84.1%; in [12] it was 3.83%. For the same compound, the inhibition is 4.09% in assay [13]; 44.2% in assay [14]; 83.8% in assay [15]; 1.85% in assay [16]; 3.69% in [17]; 1.21% in assay [18]. Further, the figures for the inhibition in assay [19] and in [20] were 3.34% and -0.82%, respectively.

With `O=C1NC(=O)C(N2CCc3ccccc32)=C1c1ccc(Cl)cc1`, the inhibition in assay [1] amounted to 15.5%; in assay [2], 5.02%; in [3], 13.8%; in assay [4], 3.07%; in assay [5] it was 15.9%; in [6], 7.48%. Moreover, the inhibition in assay [7] amounted to 8.68%; in assay [8] it was 1.87%; in [9] it was 6.3%; in assay [10] it was 4.26%; in assay [11], 9.97%; in assay [12], 5.02%. Further, the inhibition in [13] is 5.22%; in assay [14] it was 5.14%; in [15] it was 10.3%; in [16] it was 6.36%; in assay [17], 7.67%; in [18], 6.26%. Also, the inhibition was 7.91% in [19] and -1.31% in assay [20].

Regarding `NC(=O)c1ccc(-c2nc(-c3ccccn3)c(-c3ccc4c(c3)OCO4)[nH]2)cc1`, the inhibition in assay [1] was 3.93%; in assay [2], 4.83%; in assay [3], 4.45%; in [4], 1.68%; in [5] it was -2.72%; in [6], 6.27%. In addition, the inhibition in assay [7] came to 3.54%; in [8], 0.64%; in assay [9], 2.35%; in [10], 1.99%; in assay [11], 5.75%; in assay [12] it was 3.95%. The inhibition was 3.52% in assay [13]; 2.63% in assay [14]; 7.53% in assay [15]; 3.9% in assay [16]; 3.51% in assay [17]; 4.2% in assay [18]. Further, the inhibition is 3.42% in assay [19] and -0.92% in assay [20].

Regarding `Cc1ccc(C(=O)NC2CCCCC2)cc1-c1ccc(C(=O)NCC2CC2)cc1`, the inhibition in [1] came out at 4.4%; in [2] it was 3.05%; in assay [3] it was 7.57%; in [4] it was 2.71%; in [5], 14%; in assay [6], 7.27%. For the same compound, the inhibition in [7] came out at 6.5%; in assay [8], 2.78%; in assay [9], 2.05%; in [10], 2.48%; in [11], 0.87%; in assay [12], 4.37%. The inhibition in assay [13] worked out at 4.68%; in [14] it was 4.93%; in assay [15], 1.64%; in [16], 5.76%; in [17], 4.46%; in assay [18], 6.92%. The inhibition was 4.05% in [19] and 1.41% in assay [20].
